These results are taken from PubChem BioAssay AID817 (Emory University Molecular Libraries Screening Center, 2007).

The whole screen tested about 140,000 compounds, of which about 300 (0.21%) were called active.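 How the source made its calls: active means z-score above 3 at both the 24 hr and the 30 hr optical density reads; inactive means the rest, inconclusive results apart.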 Only a selection was taken, and actives are over-represented in it overall.

The experiment can be described thus: growth rescue of sdo1-depleted yeast, primary screen, S. cerevisiae, bone marrow failure model (AID 817).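 Further: z-score against mean and SD of all compound wells on the same plate.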 The settings on record: S. cerevisiae sdo1-depleted JHY4D growth rescue, at 10 µM, stronger effect = higher value, pdr5 snq2 efflux-pump mutant strain.
[1] abbreviates: OD600, measured here: growth rescue at 24 h.

As for `CCOc1ccc2c(=O)c(-c3ccc4c(c3)OCCCO4)c(C)oc2c1`, the z-score by setting is: (OD600 30 h) 0.07 (inactive); under setting [1], -0.34.
The corresponding values for `Cc1ccc(S(=O)(=O)/N=C(/Nc2ccccn2)c2ccc(Cl)cc2)cc1` are -1.04 (inactive) and -0.87.
The like results for `Cc1ccc(S/C(=N\S(=O)(=O)c2ccc(Cl)cc2)c2ccccc2)cc1` were, in that order, -0.79 (inactive) and -1.13.
With `Cc1c(Cl)cccc1NC(=O)Nc1ccc(C(=O)N2CCCC2)cc1`, the z-score by setting is: (OD600 30 h) 0.9 (inactive); under setting [1], -0.18.
Take `CCc1ccccc1NC(=O)CN(C)C(=O)COc1ccc(C)nc1[N+](=O)[O-]`: the z-score runs as follows: (OD600 30 h) -0.39 (inactive); under setting [1], -0.24.
The corresponding values for `CN(C)C(=O)c1ccc2c(c1)C1C3CCC(C3)C1C(c1ccccc1)N2` (centres undefined) are -0.71 (inactive) and -0.66.
The like results for `CC(=O)COc1ccc2c(-c3ccccc3)cc(=O)oc2c1` were, in that order, -0.11 (inactive) and -0.39.
The like results for `Cc1sc2nc(CC(N)=O)[nH]c(=O)c2c1-c1ccccc1` were, in that order, 0.91 (inactive) and 0.6.
`CC(NC(=O)COC(=O)C1CCN(S(=O)(=O)c2ccccc2C(F)(F)F)CC1)c1ccccc1` (centres undefined): the z-score is 1.2 (inactive) (OD600 30 h) and 1.46 under setting [1].
The like results for `Oc1c(Br)cccc1/C=N/Nc1c(F)c(F)c(F)c(F)c1F` were, in that order, -1.2 (inactive) and -1.07.
The corresponding values for `O=C(Cc1ccc(-c2ccccc2)cc1)NC(c1ccccc1)c1ccccc1` are -0.71 (inactive) and -0.45.
The like results for `Cc1ccc(S(=O)(=O)N2CCC(C(=O)N[C@@H](C)C(=O)NCc3ccco3)CC2)cc1` were, in that order, 1.22 (inactive) and 0.16.
Regarding `Cc1ccc(N=C2NC(=O)c3cccc([N+](=O)[O-])c32)cc1`, the z-score was 0.32 (inactive) (OD600 30 h) and 0.33 under setting [1].
For `CCCCNC(=O)CSc1nc2ccc(NC(=O)CSc3nnc(N)s3)cc2s1`, the z-score by setting is: (OD600 30 h) 0.08 (inactive); under setting [1], -0.52.
The corresponding values for `CCc1ccc(C2N3CC4([N+](=O)[O-])CN2CC([N+](=O)[O-])(C3)C4(C)C)cc1` (centres undefined) are 1.48 (inactive) and 1.35.
Take `O=C(NC(=S)Nc1ccc2oc(=O)ccc2c1)c1ccc(-c2cccc(Cl)c2Cl)o1`: the z-score reads like this: (OD600 30 h) -0.64 (inactive); under setting [1], 0.44.
The like results for `Cc1ccc(C(C)C)cc1OCCN1CCCC1` were, in that order, -1.51 (inactive) and -0.59.
The like results for `Cc1ccccc1NC(=S)N(CCCN1CCOCC1)Cc1cccs1` were, in that order, 0.26 (inactive) and 0.42.
The corresponding values for `COc1ccc(/C(C)=N/NC(=O)CCC(=O)Nc2ccc(Cl)cc2Cl)c(OC)c1` are 5.63 (active) and 5.64.
For the compound `C/C(=N\NC(=O)c1ccc(NS(=O)(=O)c2cccs2)cc1)c1ccc2ccccc2c1`, the z-score reads like this: (OD600 30 h) 0.3 (inactive); under setting [1], 0.75.
The corresponding values for `CCOC(=O)CNC(=O)/C=C/c1c(Cl)cccc1Cl` are -0.54 (inactive) and -0.72.
The corresponding values for `CCCC1OC23CCCCC2C(C#N)(C#N)C1(C#N)C(=N)O3` (centres undefined) are 0.28 (inactive) and 0.9.
The like results for `Cc1nc(CC(=O)NNS(=O)(=O)c2ccc(F)c(Cl)c2)cs1` were, in that order, -0.8 (inactive) and -1.4.
For `CS(=O)(=O)N(Cc1ccccc1)c1ccc(C(=O)NN=C2CCCCCC2)cc1`, the z-score (OD600 30 h) was -0.22 (inactive) and the z-score under setting [1] worked out at -0.83.
`Cc1sc2ncnc(Sc3nc4ccccc4s3)c2c1C`: the z-score (OD600 30 h) is 0.02 (inactive) and the z-score under setting [1] came to -0.34.
The corresponding values for `Cc1cc(C(=O)NNC(=S)NC(C)c2ccccc2)cs1` (centres undefined) are 0.17 (inactive) and -0.18.
The corresponding values for `O=C(NC(=S)N1CCN(Cc2ccccc2)CC1)c1ccccc1` are 0.36 (inactive) and 0.18.
The like results for `COc1ccc(OCC(O)CNC(=O)Nc2ccc(Cl)cc2)cc1` (centres undefined) were, in that order, 0.9 (inactive) and 0.68.
For `CCCCC(=O)N/N=C(\C)CC(=O)Nc1cc(Cl)ccc1OC`, the z-score is, setting by setting: (OD600 30 h) 0.09 (inactive); under setting [1], -0.2.
The like results for `COc1cc(CC(=O)N/N=C/c2ccccc2)c([N+](=O)[O-])cc1OC` were, in that order, 0.66 (inactive) and 0.79.
The like results for `COc1ccc(C2Nc3ccccc3C(=O)N2c2ccc(Cl)cc2)cc1Cn1cc([N+](=O)[O-])cn1` (centres undefined) were, in that order, -0.41 (inactive) and -0.21.
The corresponding values for `Cc1ccc(Sc2ccncc2S(N)(=O)=O)cc1` are 1.59 (inactive) and 0.76.
For `O=[N+]([O-])c1cccc(C2=NCCS2)c1`, the z-score was 0.63 (inactive) (OD600 30 h) and 0.08 under setting [1].
The corresponding values for `CCN(C(=O)COc1cccnc1[N+](=O)[O-])C1CCS(=O)(=O)C1` (centres undefined) are 0.14 (inactive) and 0.45.
The like results for `CCCNC(=O)NC(=O)COC(=O)CC(NC(N)=O)c1ccc(Cl)cc1` (centres undefined) were, in that order, 1.01 (inactive) and 0.32.
The corresponding values for `CCCn1c(C)cc(/C=C(\C#N)C(=O)OCC(=O)Nc2cc(OC)c(OC)c(OC)c2)c1C` are -0.22 (inactive) and -0.65.
Take `O=C(OCC(=O)c1c[nH]c2ccccc12)c1cccc(O)c1`: the z-score was 0 (inactive) (OD600 30 h) and 0 under setting [1].
The corresponding values for `NC(=S)N/N=C/c1coc2cc(Cl)ccc2c1=O` are -1.25 (inactive) and -1.16.
The like results for `CC(=O)Nc1ccc(SCC(=O)Nc2ccccc2Oc2ccccc2)cc1` were, in that order, -0.06 (inactive) and -0.09.
The like results for `O=[N+]([O-])c1cccc(S(=O)(=O)N2CCCCCC2)c1` were, in that order, 0.38 (inactive) and -0.08.
With `COC(=O)c1sccc1NC(=O)COc1ccc(Cl)cc1`, the z-score is -0.81 (inactive) (OD600 30 h) and 0.03 under setting [1].
The like results for `O=C(CSc1nnc(-c2ccncc2)o1)NCc1ccc(Cl)cc1` were, in that order, 0.26 (inactive) and -0.05.
The corresponding values for `COc1cccc(-c2nnc(NC(=O)c3ccc(S(=O)(=O)N(CC(C)C)CC(C)C)cc3)o2)c1` are 5.73 (active) and 8.93.
The like results for `CSCC[C@H](NC(=O)OC(C)(C)C)C(=O)N/N=C/c1cc2ccc(C)cc2nc1Cl` were, in that order, -1.17 (inactive) and -0.96.
As for `CC(C)CNC(=O)CC(NCC(C)C)C(=O)O` (centres undefined), the z-score reads like this: (OD600 30 h) 0.7 (inactive); under setting [1], 0.56.
The corresponding values for `CC1(C)C=C2[C@H]3CC[C@@H]4[C@@]5(C)CCC(=O)C(C)(C)[C@@H]5CC[C@@]4(C)[C@]3(C)CC[C@@]2(C(=O)O)CC1` are -0.02 (inactive) and -0.53.
The corresponding values for `Cc1ccc(C)c(NC(=O)CCC(=O)NNC(=O)c2cccs2)c1` are 0.52 (inactive) and -0.15.
The corresponding values for `C=CCN(c1ccc(C(=O)Nc2cc(C)cc(C)c2)cc1)S(C)(=O)=O` are -0.5 (inactive) and -0.78.
As to `CC(C)NC(=S)N1CCN(C(c2ccccc2)c2ccccc2)CC1`, the z-score (OD600 30 h) is -1.16 (inactive) and the z-score under setting [1] is -1.01.
With `O=C(COC(=O)/C=C/c1cccc(Cl)c1)NCCc1ccccc1`, the z-score reads like this: (OD600 30 h) 3.39 (active); under setting [1], 3.67.
In the case of `CCOc1ccc(NC(=S)N2CCC(N(C)CC3CCCO3)CC2)cc1` (centres undefined), the z-score by setting is: (OD600 30 h) 0.68 (inactive); under setting [1], 1.31.
The corresponding values for `O=C(CSc1nc2ccccc2c(=O)n1CCCO)N1CCc2ccccc21` are -1.29 (inactive) and -0.81.
